Test results: PubChem BioAssay (NCI)
About 79,000 compounds went through this panel and 15% of them were active in at least one assay; those are over-represented in the sample as a whole. A number with no mark means an inactive call. Calls of active or inactive are those of the source. Rule as the data show it: active = growth inhibition above about 70%; inactive = the rest.

Legend:
[1] = NCI Yeast Anticancer Drug Screen. Data for the wt1 strain (AID 149);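 also: 0% = growth of vehicle-treated wt1 cultures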; settings: S. cerevisiae wt1 strain (SPY 50644) growth inhibition, stronger effect = higher value
Procedure, shortened: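 Vehicle-normalised growth inhibition; strain wt1; compound exposure.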

[2] = NCI Yeast Anticancer Drug Screen. Data for the rad50EPP+ strain (AID 151);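 also: 0% = growth of vehicle-treated control cultures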; settings: S. cerevisiae rad50 mutant strain, stronger effect = higher value
Procedure, shortened: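 One strain with a rad50 alteration (rad50EPP+) was compound-treated, its growth then compared to that of vehicle controls.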

[3] = NCI Yeast Anticancer Drug Screen. Data for the mgt1 strain (AID 153); settings: S. cerevisiae mgt1 mutant growth inhibition, stronger effect = higher value
Procedure, shortened: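 After exposure of the mgt1 yeast mutant to compound, growth was measured and reported as inhibition compared with vehicle controls.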

[4] = NCI Yeast Anticancer Drug Screen. Data for the rad50 strain (AID 155);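 also: 0% = growth of vehicle-only cultures of the same strain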; settings: S. cerevisiae rad50 strain growth inhibition, stronger effect = higher value
Procedure, shortened: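 A DNA repair-deficient yeast mutant serves as the test organism; compound-induced growth inhibition is calculated against vehicle-treated cells.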

[5] = NCI Yeast Anticancer Drug Screen. Data for the mec2-1 strain (AID 157); settings: S. cerevisiae mec2-1 strain, stronger effect = higher value
Procedure, shortened: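 Test agents were screened against the mec2-1 yeast strain, with defined DNA repair or cell cycle alteration. Growth was scored as inhibition against vehicle-only controls.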

[6] = NCI Yeast Anticancer Drug Screen. Data for the rad14 strain (AID 159);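 also: 0% = growth of vehicle-treated control cultures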; settings: S. cerevisiae rad14 strain growth inhibition, stronger effect = higher value
Procedure, shortened: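 Vehicle-treated cultures served as the baseline for growth inhibition of a DNA repair-mutant yeast strain exposed to each compound.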

[7] = NCI Yeast Anticancer Drug Screen. Data for the sgs1 mgt1 strain (AID 161);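 also: 0% = growth of cultures given vehicle only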; settings: S. cerevisiae sgs1 mgt1 strain, stronger effect = higher value
Procedure, shortened: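 Mutant yeast exposed to compound; growth scored against vehicle-only wells.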

[8] = NCI Yeast Anticancer Drug Screen. Data for the CLN2oe strain (AID 163);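 also: 0% = growth of vehicle-only control cultures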; settings: S. cerevisiae CLN2oe strain, stronger effect = higher value
Procedure, shortened: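 Here, growth inhibition in a cell-cycle-altered yeast strain after compound exposure was quantified against vehicle control growth.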

[9] = NCI Yeast Anticancer Drug Screen. Data for the cln2 rad14 strain (AID 165);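 also: 0% = growth equal to vehicle treated cultures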; settings: S. cerevisiae cln2 rad14 strain, stronger effect = higher value
Procedure, shortened: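 Growth of compound-exposed yeast (cln2 rad14 genotype) measured and expressed as inhibition relative to vehicle.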

[10] = NCI Yeast Anticancer Drug Screen. Data for the bub3 strain (AID 167); settings: S. cerevisiae bub3 mutant strain, stronger effect = higher value
Procedure, shortened: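 Inhibition values come from growth of compound-treated mutant yeast normalised to vehicle-treated controls.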

[11] = NCI Yeast Anticancer Drug Screen. Data for the wt2 strain (AID 169);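 also: 0% = growth of vehicle-treated yeast cultures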; settings: S. cerevisiae wt2 strain growth inhibition, stronger effect = higher value
Procedure, shortened: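 Genetically defined yeast strains from a DNA-repair/cell-cycle panel were used. Compound-exposed yeast growth was measured, and the inhibition was calculated relative to vehicle treatment.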

[12] = NCI Yeast Anticancer Drug Screen. Data for the mlh1 strain (AID 171);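 also: 0% = growth of vehicle-treated control cultures of the same strain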; settings: S. cerevisiae mlh1 strain growth inhibition, stronger effect = higher value
Procedure, shortened: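 Here the genetically defined yeast mutant is grown with each compound, and the extent to which its growth falls below that of vehicle-exposed cells is reported.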

[13] = NCI Yeast Anticancer Drug Screen. Data for the sgs1 strain (AID 173);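 also: 0% = growth of vehicle-only control cultures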; settings: S. cerevisiae sgs1 mutant, stronger effect = higher value
Procedure, shortened: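 Relative growth inhibition, referenced to vehicle, was determined in a yeast strain with a defined alteration affecting DNA damage repair or cell cycle control after compound exposure.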

[14] = NCI Yeast Anticancer Drug Screen. Data for the mlh1 rad18 strain (AID 175); settings: S. cerevisiae mlh1 rad18 strain growth inhibition, stronger effect = higher value
Procedure, shortened: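 In this whole-cell yeast screen, a strain with altered DNA damage repair is challenged with compound, and its growth is measured against matched vehicle-treated controls.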

[15] = NCI Yeast Anticancer Drug Screen. Data for the rad18 strain (AID 177); settings: S. cerevisiae rad18 mutant growth inhibition, stronger effect = higher value
Procedure, shortened: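 Screen uses a yeast strain with a defined lesion in DNA damage repair; compound effect is read as loss of growth compared to untreated vehicle cultures.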

[16] = NCI Yeast Anticancer Drug Screen. Data for the rad52 strain (AID 147);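 also: 0% = growth of vehicle-treated control cultures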; settings: S. cerevisiae rad52 mutant growth inhibition, stronger effect = higher value
Procedure, shortened: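 Measured: yeast growth inhibition. System: strain with a defined DNA damage repair alteration. Reference: vehicle-treated control cultures.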

[17] = at 5.0 µM (retest, dose inferred, filed as 0.5)
[18] = at 50.0 µM (retest, dose inferred, filed as 5.0)

[Cl][Pt+2][Cl].[NH-]CC1(C[NH-])CCCCC1
growth inhibition ([1]; at 1.2 µM): -67% | growth inhibition ([1]; at 3.7 µM): -17% | growth inhibition ([1]; at 11.0 µM): 99% (active) | growth inhibition ([1]; at 33.0 µM): 99% (active) | growth inhibition ([1]; at 100.0 µM): 98% (active) | growth inhibition ([2]; at 1.2 µM): -41% | growth inhibition ([2]; at 3.7 µM): -6% | growth inhibition ([2]; at 11.0 µM): 96% (active) | growth inhibition ([2]; at 33.0 µM): 98% (active) | growth inhibition ([2]; at 100.0 µM): 98% (active) | growth inhibition ([3]; at 1.2 µM): -44% | growth inhibition ([3]; at 3.7 µM): 12% | growth inhibition ([3]; at 11.0 µM): 98% (active) | growth inhibition ([3]; at 33.0 µM): 99% (active) | growth inhibition ([3]; at 100.0 µM): 98% (active) | growth inhibition ([4]; at 1.2 µM): -63% | growth inhibition ([4]; at 3.7 µM): -37% | growth inhibition [4, 17]: 26% | growth inhibition ([4]; at 11.0 µM): 86% (active) | growth inhibition ([4]; at 33.0 µM): 98% (active) | growth inhibition [4, 18]: 100% (active) | growth inhibition ([4]; at 50.0 µM): 91.1% (active) | growth inhibition ([4]; at 100.0 µM): 98% (active) | growth inhibition ([5]; at 1.2 µM): -67% | growth inhibition ([5]; at 3.7 µM): -19% | growth inhibition [5, 17]: 21% | growth inhibition ([5]; at 11.0 µM): 98% (active) | growth inhibition ([5]; at 33.0 µM): 99% (active) | growth inhibition [5, 18]: 100% (active) | growth inhibition ([5]; at 50.0 µM): 91.9% (active) | growth inhibition ([5]; at 100.0 µM): 98% (active) | growth inhibition ([6]; at 1.2 µM): -29% | growth inhibition ([6]; at 3.7 µM): 6% | growth inhibition ([6]; at 11.0 µM): 96% (active) | growth inhibition ([6]; at 33.0 µM): 98% (active) | growth inhibition ([6]; at 100.0 µM): 98% (active) | growth inhibition [7, 17]: 53% | growth inhibition [7, 18]: 100% (active) | growth inhibition ([7]; at 50.0 µM): 92.7% (active) | growth inhibition ([8]; at 1.2 µM): -5% | growth inhibition ([8]; at 3.7 µM): 14% | growth inhibition ([8]; at 11.0 µM): 62% | growth inhibition ([8]; at 33.0 µM): 98% (active) | growth inhibition ([8]; at 100.0 µM): 98% (active) | growth inhibition [9, 17]: 43% | growth inhibition [9, 18]: 100% (active) | growth inhibition ([9]; at 50.0 µM): 69.5% | growth inhibition ([10]; at 1.2 µM): -42% | growth inhibition ([10]; at 3.7 µM): 23% | growth inhibition [10, 17]: 45% | growth inhibition ([10]; at 11.0 µM): 97% (active) | growth inhibition ([10]; at 33.0 µM): 99% (active) | growth inhibition [10, 18]: 100% (active) | growth inhibition ([10]; at 50.0 µM): 91.7% (active) | growth inhibition ([10]; at 100.0 µM): 98% (active) | growth inhibition ([11]; at 1.2 µM): -23% | growth inhibition ([11]; at 3.7 µM): 28% | growth inhibition ([11]; at 11.0 µM): 90% (active) | growth inhibition ([11]; at 33.0 µM): 99% (active) | growth inhibition ([11]; at 100.0 µM): 99% (active) | growth inhibition ([12]; at 1.2 µM): -68% | growth inhibition ([12]; at 3.7 µM): -2% | growth inhibition ([12]; at 11.0 µM): 97% (active) | growth inhibition ([12]; at 33.0 µM): 98% (active) | growth inhibition ([12]; at 100.0 µM): 97% (active) | growth inhibition ([13]; at 1.2 µM): -14% | growth inhibition ([13]; at 3.7 µM): 11% | growth inhibition ([13]; at 11.0 µM): 83% (active) | growth inhibition ([13]; at 33.0 µM): 98% (active) | growth inhibition ([13]; at 100.0 µM): 97% (active) | growth inhibition [14, 17]: 3% | growth inhibition [14, 18]: 99% (active) | growth inhibition ([14]; at 50.0 µM): 88.8% (active) | growth inhibition ([15]; at 1.2 µM): -24% | growth inhibition ([15]; at 3.7 µM): -6% | growth inhibition ([15]; at 11.0 µM): 89% (active) | growth inhibition ([15]; at 33.0 µM): 97% (active) | growth inhibition ([15]; at 100.0 µM): 96% (active)

Clc1ccc(C(c2ccc(Cl)cc2)N2CCNCC2)cc1
growth inhibition ([16]; at 1.2 µM): 2% | growth inhibition ([16]; at 3.7 µM): -3% | growth inhibition ([16]; at 11.0 µM): -1% | growth inhibition ([16]; at 33.0 µM): 46% | growth inhibition ([16]; at 100.0 µM): 98% (active) | growth inhibition ([1]; at 1.2 µM): 5% | growth inhibition ([1]; at 3.7 µM): 6% | growth inhibition ([1]; at 11.0 µM): 3% | growth inhibition ([1]; at 33.0 µM): 29% | growth inhibition ([1]; at 100.0 µM): 98% (active) | growth inhibition ([2]; at 1.2 µM): 1% | growth inhibition ([2]; at 3.7 µM): 5% | growth inhibition ([2]; at 11.0 µM): 5% | growth inhibition ([2]; at 33.0 µM): 3% | growth inhibition ([2]; at 100.0 µM): -1% | growth inhibition ([4]; at 1.2 µM): -3% | growth inhibition ([4]; at 3.7 µM): -1% | growth inhibition [4, 17]: 38% | growth inhibition ([4]; at 11.0 µM): 6% | growth inhibition ([4]; at 33.0 µM): 67% | growth inhibition [4, 18]: 95% (active) | growth inhibition ([4]; at 50.0 µM): 92% (active) | growth inhibition ([4]; at 100.0 µM): 97% (active) | growth inhibition ([5]; at 1.2 µM): -19% | growth inhibition ([5]; at 3.7 µM): -19% | growth inhibition [5, 17]: 70% (active) | growth inhibition ([5]; at 11.0 µM): -10% | growth inhibition ([5]; at 33.0 µM): 49% | growth inhibition [5, 18]: 96% (active) | growth inhibition ([5]; at 50.0 µM): 93% (active) | growth inhibition ([5]; at 100.0 µM): 98% (active) | growth inhibition ([6]; at 1.2 µM): -36% | growth inhibition ([6]; at 3.7 µM): -30% | growth inhibition ([6]; at 11.0 µM): -41% | growth inhibition ([6]; at 33.0 µM): 71% (active) | growth inhibition ([6]; at 100.0 µM): 98% (active) | growth inhibition [7, 17]: -35% | growth inhibition [7, 18]: 98% (active) | growth inhibition ([8]; at 1.2 µM): -1% | growth inhibition ([8]; at 3.7 µM): -2% | growth inhibition ([8]; at 11.0 µM): 1% | growth inhibition ([8]; at 33.0 µM): 18% | growth inhibition ([8]; at 100.0 µM): 92% (active) | growth inhibition [9, 17]: 61% | growth inhibition [9, 18]: 88% (active) | growth inhibition ([10]; at 1.2 µM): 1% | growth inhibition ([10]; at 3.7 µM): 3% | growth inhibition [10, 17]: 12% | growth inhibition ([10]; at 11.0 µM): 12% | growth inhibition ([10]; at 33.0 µM): 71% (active) | growth inhibition [10, 18]: 96% (active) | growth inhibition ([10]; at 100.0 µM): 94% (active) | growth inhibition ([11]; at 1.2 µM): -3% | growth inhibition ([11]; at 3.7 µM): -2% | growth inhibition ([11]; at 11.0 µM): -81% | growth inhibition ([11]; at 33.0 µM): 46% | growth inhibition ([11]; at 100.0 µM): 99% (active) | growth inhibition ([12]; at 1.2 µM): -35% | growth inhibition ([12]; at 3.7 µM): -34% | growth inhibition ([12]; at 11.0 µM): -34% | growth inhibition ([12]; at 33.0 µM): 49% | growth inhibition ([12]; at 100.0 µM): 98% (active) | growth inhibition ([13]; at 1.2 µM): -26% | growth inhibition ([13]; at 3.7 µM): -33% | growth inhibition ([13]; at 11.0 µM): -34% | growth inhibition ([13]; at 33.0 µM): 41% | growth inhibition ([13]; at 100.0 µM): 98% (active) | growth inhibition [14, 17]: 45% | growth inhibition [14, 18]: 96% (active) | growth inhibition ([14]; at 50.0 µM): 92.3% (active) | growth inhibition ([15]; at 1.2 µM): 3% | growth inhibition ([15]; at 3.7 µM): -7% | growth inhibition ([15]; at 11.0 µM): 4% | growth inhibition ([15]; at 33.0 µM): 65% | growth inhibition ([15]; at 100.0 µM): 98% (active)
